Results reported in PubChem BioAssay AID1159580 (chemical genetic matrix, 2015).
The campaign covered roughly 5,500 compounds. About 2,000 (36%) were called active. Another 18% or so got no clear call; they are omitted. Rule as the data show it: active = normalized growth mostly below about 0.91 (no sharp cut-off); inconclusive = no clear call, values can overlap the other calls; inactive = mostly above about 0.92. The list shows a part of the results.

Test: chemical genetic growth profiling, strain panel (AID 1159580);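 also: tested at 20 µM; growth read once vehicle control cultures reached saturation at 30 °C; 1 = growth at the plate median or of vehicle wells; lower values mean less growth of the strain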
Conditions: S. cerevisiae deletion strains, growth OD

Measured: normalized growth

O=S(=O)(O)c1cc(N=C=S)ccc1/C=C/c1ccc(N=C=S)cc1S(=O)(=O)O
inactive: locus YAL021C, strain ccr4, hits give low values 1.03 | locus YAL026C, strain drs2, hits give low values 1.01 | locus YAL030W, strain snc1, hits give low values 1.02 | locus YBL061C, strain skt5, hits give low values 1.03 | locus YBR009C, strain hhf1, hits give low values 1.05 | locus YBR023C, strain chs3, hits give low values 1.02 | locus YBR171W, strain sec66, hits give low values 1.04 | locus YBR231C, strain swc5, hits give low values 1.03 | locus YBR279W, strain paf1, hits give low values 1.01 | locus YCL011C, strain gbp2, hits give low values 1.02 | locus YCL016C, strain dcc1, hits give low values 1.03 | locus YCL061C, strain MRC1, hits give low values 1.02 | locus YCL069W, strain vba3, hits give low values 1.02 | locus YCR088W, strain abp1, hits give low values 1.02 | locus YDL005C, strain med2, hits give low values 1.03 | locus YDL040C, strain nat1, hits give low values 1.02 | locus YDR001C, strain nth1, hits give low values 1.02 | locus YDR069C, strain doa4, hits give low values 1.05 | locus YDR137W, strain rgp1, hits give low values 1.01 | locus YDR159W, strain sac3, hits give low values 1.06 | locus YDR195W, strain ref2 1.03 | locus YDR297W, strain sur2, hits give low values 1.03 | locus YDR334W, strain swr1, hits give low values 1.02 | locus YDR335W, strain msn5, hits give low values 1.03 | locus YDR392W, strain spt3, hits give low values 0.919 | locus YEL003W, strain gim4, hits give low values 1.02 | locus YEL037C, strain rad23, hits give low values 1.02 | locus YEL061C, strain CIN8 (second series), hits give low values 1.02 | locus YER015W, strain faa2, hits give low values 1.03 | locus YER016W, strain bim1, hits give low values 1.03 | locus YER111C, strain swi4, hits give low values 1.03 | locus YER155C, strain BEM2 (second series), hits give low values 1.04 | locus YFR010W, strain ubp6, hits give low values 1.03 | locus YGL167C, strain pmr1, hits give low values 1.03 | locus YGL173C, strain kem1, hits give low values 1.04 | locus YGL227W, strain vid30, hits give low values 1.03 | locus YGL240W, strain doc1, hits give low values 1.03 | locus YGL253W, strain hxk2, hits give low values 1.03 | locus YHR013C, strain ard1, hits give low values 1.04 | locus YHR027C, strain rpn1, hits give low values 1.02 | locus YHR030C, strain SLT2, hits give low values 0.996 | locus YHR079C, strain IRE1, hits give low values 1.04 | locus YHR142W, strain chs7, hits give low values 1.04 | locus YJL092W, strain hpr5, hits give low values 1.01 | locus YJL095W, strain BCK1 (second series), hits give low values 1.02 | locus YJL095W, strain BCK1, hits give low values 0.99 | locus YJL115W, strain asf1, hits give low values 1.02 | locus YJL129C, strain trk1, hits give low values 1.06 | locus YJL154C, strain vps35, hits give low values 1.02 | locus YJL164C, strain tpk1, hits give low values 0.994 | locus YJL166W, strain qcr8, hits give low values 1.02 | locus YJL187C, strain SWE1, hits give low values 1.02 | locus YJR066W, strain TOR1, hits give low values 0.924 | locus YKL160W, strain elf1, hits give low values 1.02 | locus YKR026C, strain gcn3, hits give low values 1.02 | locus YKR091W, strain srl3, hits give low values 1.03 | locus YLL001W, strain dnm1, hits give low values 1.01 | locus YLL026W, hits give low values 1.01 | locus YLL041C, strain sdh2, hits give low values 1.02 | locus YLR027C, strain aat2, hits give low values 1.02 | locus YLR113W, strain HOG1, hits give low values 1.11 | locus YLR221C, strain rsa3, hits give low values 1.02 | locus YLR258W, strain gsy2, hits give low values 1.03 | locus YLR262C, strain YPT6 (second series), hits give low values 1.04 | locus YLR320W, strain mms22, hits give low values 1.05 | locus YLR342W, strain FKS1, hits give low values 1.04 | locus YLR357W, strain rsc2, hits give low values 0.993 | locus YLR370C, strain arc18, hits give low values 1.03 | locus YLR384C, strain iki3, hits give low values 1.03 | locus YML120C, strain ndi1, hits give low values 1.01 | locus YMR058W, strain fet3, hits give low values 1.01 | locus YMR125W, strain sto1, hits give low values 1.03 | locus YMR129W, hits give low values 1.02 | locus YMR205C, strain PFK2, hits give low values 1.06 | locus YMR231W, strain pep5, hits give low values 1.02 | locus YNL071W, strain lat1, hits give low values 1.02 | locus YNL183C, strain NPR1, hits give low values 0.961 | locus YNL209W, strain ssb2, hits give low values 1.03 | locus YNL248C, strain rpa49, hits give low values 1 | locus YNL322C, strain KRE1 (second series), hits give low values 1.03 | locus YNR049C, strain mso1, hits give low values 1.03 | locus YOR001W, strain rrp6, hits give low values 0.999 | locus YOR070C, strain gyp1, hits give low values 1.01 | locus YOR080W, strain dia2, hits give low values 1.04 | locus YOR083W, strain WHI5, hits give low values 1.01 | locus YOR106W, strain vam3, hits give low values 1.04 | locus YOR231W, strain MKK1, hits give low values 1.03 | locus YOR265W, strain rbl2, hits give low values 1.02 | locus YOR270C, strain vph1, hits give low values 1.04 | locus YOR290C, strain snf2, hits give low values 0.954 | locus YPL051W, strain arl3, hits give low values 0.994 | locus YPL078C, strain atp4, hits give low values 1.02 | locus YPL106C, strain sse1, hits give low values 1.05 | locus YPL240C, strain hsp82, hits give low values 1.03 | locus YPL256C, strain CLN2, hits give low values 1.11
